PubChem BioAssay AID1159580 (chemical genetic matrix, 2015)
“And” between values parts separate entries of the source, which are not always exact repeats. Identical values can stand only once. Among all 5,500 compounds or so, about 2,000 (36%) were called active. Not shown: some 18% with an inconclusive outcome. No stated cut-off is given here; in the data, active means normalized growth mostly below about 0.91 (no sharp cut-off); inconclusive means no clear call, values can overlap the other calls; inactive means mostly above about 0.92. The list shows a part of the results.

Assay: chemical genetic growth profiling, strain panel (AID 1159580);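 further: tested at 20 µM; growth read once vehicle control cultures reached saturation at 30 °C; 1 = growth at the plate median or of vehicle wells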
Conditions: S. cerevisiae deletion strains, growth OD

Measured: normalized growth

O=C(O)CCCCCCCCCCCCC1C=CCC1 (stereo not drawn)
0.311 (active) and 0.959 (inactive): locus YHR030C, strain SLT2, stronger effect = lower value
inactive: locus YBR229C, strain ROT2, stronger effect = lower value 1.01 | locus YCL029C, strain bik1, stronger effect = lower value 0.939 | locus YDL035C, strain GPR1, stronger effect = lower value 0.87 | locus YDL101C, strain DUN1, stronger effect = lower value 0.958 | locus YDL134C, strain PPH21, stronger effect = lower value 0.93 | locus YDL185W, strain tfp1, stronger effect = lower value 1.01 | locus YDR162C, strain NBP2, stronger effect = lower value 0.911 | locus YDR318W, strain mcm21, stronger effect = lower value 0.946 | locus YDR388W, stronger effect = lower value 0.976 | locus YEL061C, strain CIN8, stronger effect = lower value 0.971 | locus YER110C, stronger effect = lower value 1.01 | locus YER167W, strain BCK2, stronger effect = lower value 1.01 | locus YGL078C, strain dbp3, stronger effect = lower value 0.973 | locus YGR135W, strain pre9, stronger effect = lower value 0.953 | locus YGR252W, strain gcn5, stronger effect = lower value 0.78 | locus YHR079C, strain IRE1 (second series), stronger effect = lower value 0.98 | locus YHR079C, strain IRE1, stronger effect = lower value 0.935 | locus YHR094C, strain hxt1, stronger effect = lower value 1 | locus YHR200W, strain rpn10, stronger effect = lower value 1 | locus YIL125W, strain kgd1, stronger effect = lower value 0.99 | locus YIR030C, strain dcg1, stronger effect = lower value 0.998 | locus YJL134W, strain LCB3, stronger effect = lower value 1.02 | locus YJL168C, strain set2, stronger effect = lower value 0.999 | locus YJL187C, strain SWE1 (second series), stronger effect = lower value 0.867 | locus YJR043C, strain POL32, stronger effect = lower value 0.919 | locus YJR066W, strain TOR1, stronger effect = lower value 0.931 | locus YJR075W, strain HOC1, stronger effect = lower value 0.967 | locus YKL009W, strain mrt4, stronger effect = lower value 0.972 | locus YKL068W, stronger effect = lower value 1.01 | locus YKL085W, strain MDH1 (second series), stronger effect = lower value 1.01 | locus YKL085W, strain MDH1, stronger effect = lower value 1.01 | locus YLR058C, strain SHM2, stronger effect = lower value 0.902 | locus YLR102C, strain apc9, stronger effect = lower value 0.998 | locus YLR113W, strain HOG1, stronger effect = lower value 0.995 | locus YLR342W, strain FKS1 (second series), stronger effect = lower value 0.854 | locus YLR371W, strain rom2, stronger effect = lower value 0.992 | locus YML016C, strain PPZ1, stronger effect = lower value 1.03 | locus YML032C, strain rad52, stronger effect = lower value 0.977 | locus YML124C, strain tub3, stronger effect = lower value 0.998 | locus YMR078C, strain ctf18, stronger effect = lower value 1.01 | locus YMR263W, strain SAP30, stronger effect = lower value 0.915 | locus YMR307W, strain GAS1, stronger effect = lower value 1.13 | locus YNL067W, strain RPL9B, stronger effect = lower value 0.933 | locus YNL183C, strain NPR1, stronger effect = lower value 0.903 | locus YNL250W, strain rad50, stronger effect = lower value 1.02 | locus YNL271C, strain bni1, stronger effect = lower value 0.976 | locus YNL298W, strain CLA4, stronger effect = lower value 0.944 | locus YNR052C, strain pop2, stronger effect = lower value 0.988 | locus YOL006C, strain TOP1, stronger effect = lower value 0.764 | locus YOL012C, strain htz1 0.57 | locus YOR061W, strain CKA2, stronger effect = lower value 0.987 | locus YOR069W, strain VPS5, stronger effect = lower value 0.956 | locus YOR136W, strain idh2, stronger effect = lower value 0.976 | locus YOR231W, strain MKK1, stronger effect = lower value 0.954 | locus YOR316C, strain cot1, stronger effect = lower value 0.999 | locus YPL256C, strain CLN2, stronger effect = lower value 1.04 | locus YPR119W, strain clb2, stronger effect = lower value 0.993 | locus YPR141C, strain kar3, stronger effect = lower value 1.01 | locus YPR163C, strain tif3, stronger effect = lower value 0.921 | locus YPR167C, strain met16, stronger effect = lower value 0.989 | strain wtn01, stronger effect = lower value 0.908
active: locus YBR021W, strain FUR4, stronger effect = lower value 0.186 | locus YDL074C, strain BRE1, stronger effect = lower value 0.653 | locus YDL192W, strain arf1, stronger effect = lower value 0.82 | locus YDR101C, strain arx1, stronger effect = lower value 0.883 | locus YDR502C, strain sam2, stronger effect = lower value 0.917 | locus YER155C, strain BEM2, stronger effect = lower value 0.745 | locus YGL086W, strain mad1, stronger effect = lower value 0.853 | locus YGL248W, strain PDE1, stronger effect = lower value 0.865 | locus YHR129C, strain ARP1, stronger effect = lower value 0.885 | locus YIL066C, strain RNR3, stronger effect = lower value 0.841 | locus YIL073C, strain SPO22, stronger effect = lower value 0.604 | locus YKL190W, strain CNB1, stronger effect = lower value 0.761 | locus YKR001C, strain vps1, stronger effect = lower value 0.337 | locus YLR039C, strain RIC1, stronger effect = lower value 0.422 | locus YLR262C, strain YPT6, stronger effect = lower value 0.476 | locus YLR268W, strain sec22, stronger effect = lower value 0.812 | locus YLR330W, strain CHS5, stronger effect = lower value 0.822 | locus YLR418C, strain cdc73, stronger effect = lower value 0.632 | locus YMR223W, strain ubp8, stronger effect = lower value 0.871 | locus YNL153C, strain GIM3, stronger effect = lower value 0.808 | locus YNL233W, strain BNI4, stronger effect = lower value 0.652 | locus YNL307C, strain MCK1, stronger effect = lower value 0.585 | locus YOL147C, strain pex11, stronger effect = lower value 0.871 | locus YOR144C, strain elg1, stronger effect = lower value 0.901 | locus YOR184W, strain ser1, stronger effect = lower value 0.726
0.542 (active) and 0.952 (inactive): locus YJL095W, strain BCK1, stronger effect = lower value
